This passage reports Potency and activation results from PubChem BioAssay (Tox21).

The nature of assay [1]: qHTS assay to identify small molecule antagonists of the thyroid receptor (TR) signaling pathway - cell viability counter screen (AID 743064). Also: nearly all actives have a fitted effect of over 50% in size. Also: potency is read from the fitted curve at half-maximal effect. In a few lines:
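Fluorescence from CellTiter-Fluor, added after 23.5 h exposure at 37 °C, reported viability of GH3.TRE-Luc cells co-treated with compound and 1 nM T3. Measured in the same wells as the luciferase TR readout.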
Background: In qHTS, concentration-response curves come from the screen itself.

The nature of assay [2]: qHTS assay to identify small molecule antagonists of the thyroid receptor (TR) signaling pathway (AID 743065). Also: nearly all actives have a fitted effect of over 55% in size. Also: potency is read from the fitted curve at half-maximal effect. In a few lines: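 GH3.TRE-Luc rat pituitary cells carrying two TR response elements driving luciferase were plated for 4 h, given compound plus 1 nM T3 (final), and incubated 23.5 h at 37 C. ONE-Glo luminescence measured reporter inhibition; CellTiter-Fluor fluorescence tracked cytotoxicity.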

In assay [3] the test system is thyroid hormone receptor (rat, GH3 cells). Put plainly: qHTS assay to identify small molecule agonists of the thyroid receptor (TR) signaling pathway (AID 743066; calls by dose curve).
For assay [4], the target named is Estrogen receptor (Homo sapiens) (UniProt P03372). Put plainly: qHTS assay to identify small molecule antagonists of the estrogen receptor alpha (ER-alpha) signaling pathway (AID 743069; active = well fitted curve in the direction sought with a large enough effect in the signal ratio in the repeat runs, not every such curve was filed as active; the % refers to the signal ratio). In a few lines: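 A 17beta-estradiol challenge was applied right after compound transfer to ER-alpha-UAS-bla HEK293 cells previously kept in charcoal-stripped serum. Plates stood 18 hr at 37C and 5% CO2; fluorescence was read following 2 hr FRET substrate loading at room temperature.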

Assay [5] has the same target. Put plainly: qHTS assay to identify small molecule agonists of the estrogen receptor alpha (ER-alpha) signaling pathway (AID 743075; calls by dose curve;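 also: HEK293 GripTite cells with ER-alpha and UAS-driven beta-lactamase reporter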).
Assay [6] shares this target. Put plainly: qHTS assay to identify small molecule agonists of the estrogen receptor alpha (ER-alpha) signaling pathway using the BG1 cell line (AID 743079). Also: nearly all actives have a fitted effect of over 20% in size. Also: potency is read from the fitted curve at half-maximal effect. Particulars: BG1Luc4E2 cells, ERE-luciferase agonist, 22 h; activation: at 70.3 µM (top of the series).
In another assay the target is Aromatase (Homo sapiens) (UniProt P11511). As to the kind of experiment: qHTS assay to identify aromatase inhibitors (AID 743083). Also: nearly all actives have a fitted effect of over 55% in size. Also: potency is read from the fitted curve at half-maximal effect.
The nature of assay [7]: qHTS assay to identify small molecule antagonists of the estrogen receptor alpha (ER-alpha) signaling pathway - cell viability counter screen (AID 743074; calls by dose curve;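 also: HEK293 cells carrying ER-alpha-UAS-bla reporter stimulated with 17beta-estradiol; nearly all actives have a fitted effect of over 45% in size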).
Assay [8] is described as follows: qHTS assay to identify small molecule antagonists of the estrogen receptor alpha (ER-alpha) signaling pathway using the BG1 cell line - cell viability counter screen (AID 743081).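 Also: compound given together with 17beta-estradiol as the ER stimulus; nearly all actives have a fitted effect of over 45% in size.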 Also: potency is read from the fitted curve at half-maximal effect.
Assay [9] can be described thus: qHTS assay to identify small molecule antagonists of the estrogen receptor alpha (ER-alpha) signaling pathway using the BG1 cell line (AID 743080; calls by dose curve;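 also: BG1 cells stimulated with 17beta-estradiol alongside compound; nearly all actives have a fitted effect of over 25% in size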). In a few lines: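 Luciferase inhibition measured with ONE-Glo after 30 min at RT in BG1Luc4E2 cells given test compounds and 17beta-estradiol for 21.5 h at 37 C; CellTiter-Fluor viability read in the same wells beforehand.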

Results filed as inconclusive are left out. The source made the active and inactive calls. Unless noted, calls follow the shape of the dose curve; as a rule, active = well fitted curve in the direction sought with a large enough effect in the repeat runs; inconclusive = weak or mixed curves; inactive = no such curve, though single readings can be large; an effect the other way counts as inactive or inconclusive.
% is scaled to controls: 0 for no effect and ±100 for the full control effect.

Chain of Estrogen receptor (Homo sapiens) (P03372 whole entry, looked up): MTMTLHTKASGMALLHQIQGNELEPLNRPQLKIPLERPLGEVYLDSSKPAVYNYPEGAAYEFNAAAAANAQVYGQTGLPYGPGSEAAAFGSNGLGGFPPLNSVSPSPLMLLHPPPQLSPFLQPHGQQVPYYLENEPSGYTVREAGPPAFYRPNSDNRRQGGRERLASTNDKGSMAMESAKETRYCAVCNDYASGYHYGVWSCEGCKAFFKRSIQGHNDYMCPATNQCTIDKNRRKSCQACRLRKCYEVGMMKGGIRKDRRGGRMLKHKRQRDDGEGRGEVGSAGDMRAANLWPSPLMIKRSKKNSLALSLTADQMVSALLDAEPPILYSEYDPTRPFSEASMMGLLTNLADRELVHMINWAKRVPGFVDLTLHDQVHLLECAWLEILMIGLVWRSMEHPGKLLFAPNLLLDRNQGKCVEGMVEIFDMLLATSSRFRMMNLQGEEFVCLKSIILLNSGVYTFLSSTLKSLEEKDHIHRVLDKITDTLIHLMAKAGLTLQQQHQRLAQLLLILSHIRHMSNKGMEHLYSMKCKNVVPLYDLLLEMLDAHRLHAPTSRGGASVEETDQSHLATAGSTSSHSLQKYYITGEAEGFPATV
Chain of Aromatase (Homo sapiens) (P11511 whole entry, looked up): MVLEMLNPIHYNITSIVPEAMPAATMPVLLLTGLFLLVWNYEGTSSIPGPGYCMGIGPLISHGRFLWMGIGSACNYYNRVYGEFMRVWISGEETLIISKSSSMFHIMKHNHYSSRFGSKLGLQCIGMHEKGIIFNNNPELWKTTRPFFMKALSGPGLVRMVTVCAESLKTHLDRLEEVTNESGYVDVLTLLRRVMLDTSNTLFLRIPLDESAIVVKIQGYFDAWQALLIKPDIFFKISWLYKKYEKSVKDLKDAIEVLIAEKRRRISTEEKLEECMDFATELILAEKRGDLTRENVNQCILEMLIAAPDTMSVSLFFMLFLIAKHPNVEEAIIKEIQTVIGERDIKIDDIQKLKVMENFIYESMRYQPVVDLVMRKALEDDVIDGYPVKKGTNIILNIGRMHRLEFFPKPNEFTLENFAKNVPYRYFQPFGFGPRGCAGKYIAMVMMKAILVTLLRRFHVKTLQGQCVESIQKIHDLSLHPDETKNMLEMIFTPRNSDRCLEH

Turning to `CCOc1ccc(N=C(C)Nc2ccc(OCC)cc2)cc1`, the Potency entry in assay [1], in [2], in assay [3], in assay [4], in assay [5] and in assay [6] was “inactive” each time. The Potency result in the assay with Aromatase (Homo sapiens) is “inactive”.

Take `COc1ccc(/C=C/C(=O)OCCC(C)C)cc1`: the Potency result in assay [1], in [2], in assay [3], in assay [4], in [7] and in [5] was “inactive” each time. Besides, the Potency result (in [8]; with Aromatase (Homo sapiens)) was “inactive” in each case.

For `CCN(CC)c1ccc(N=Nc2ccc(S(=O)(=O)N(C)C)cc2)c(S(=O)(=O)NCC[n+]2ccccc2)c1`, the Potency entry in assay [1], in assay [2], in assay [3], in [4], in assay [7] and in [5] was “inactive” each time. Besides, the Potency result (in assay [9]; with Aromatase (Homo sapiens)) was “inactive” each time.

Turning to `CCCCCCCCCCCCCCCCCC(=O)OCCO`, the Potency entry in [1], in [2], in assay [3], in assay [4], in assay [5] and in assay [9] was “inactive” throughout. Moreover, the Potency result (in assay [8]; in the assay with Aromatase (Homo sapiens)) was “inactive” throughout. Besides, the Potency in assay [6] was 9.44 µM (active).

For `CCCCCCCCCCCCCCCC(=O)OC[C@@H](COP(=O)([O-])OCC[N+](C)(C)C)OC(=O)CCCCCCCCCCCCCCC`, the Potency entry in assay [1], in assay [2], in [3], in assay [4], in [5] and in assay [9] was “inactive” throughout. The Potency entry (in assay [8]; with Aromatase (Homo sapiens)) was “inactive” throughout. Also, in assay [6], the Potency is 29.8 µM (active).

As for `O=c1[nH]cnc2[nH]cc(CN3CCCCC3)c12`, the Potency entry in [1], in assay [2], in assay [3], in assay [4], in assay [5] and in [6] was “inactive” throughout. The Potency entry in [9] and in assay [8] was “inactive” in each case.

On to `C[N+](C)(CCCCCC[N+](C)(C)C1c2ccccc2-c2ccccc21)C1c2ccccc2-c2ccccc21`, for which the Potency result in [1], in assay [2], in assay [3], in assay [4], in assay [5] and in assay [6] was “inactive” in each case. Also, the Potency entry (in [9]; in [8]; with Aromatase (Homo sapiens)) was “inactive” in each case.

Consider `CCC(Cc1c(I)cc(I)c(O)c1I)C(=O)O` (centres undefined), for which the Potency result in [1], in assay [2], in assay [3], in [4], in [7] and in assay [9] was “inactive” throughout. For the same compound, the Potency entry (in assay [8]; in the assay with Aromatase (Homo sapiens)) was “inactive” throughout.

On to `C=C[C@]1(C)C[C@@H](OC(=O)CSC(C)(C)CNC(=O)[C@H](N)C(C)C)[C@]2(C)[C@H](C)CC[C@]3(CCC(=O)[C@H]32)[C@@H](C)[C@@H]1O`, for which the Potency is 2.66 µM (active) in assay [1], 13.3 µM (active) in assay [2], 5.96 µM (active) in assay [8] and 21.1 µM (active) with Aromatase (Homo sapiens). Further, the Potency result in assay [3], in assay [4], in assay [7] and in assay [5] was “inactive” each time.

For `CO[C@H]1[C@@H](O)[C@H](N)[C@@H](O[C@H]2O[C@H]([C@H](C)N)CC[C@H]2N)[C@H](O)[C@@H]1N(C)C(=O)CN`, the Potency result in assay [1], in [2], in assay [3], in [4], in assay [5] and in assay [9] was “inactive” each time. In addition, the Potency result (in assay [8]; with Aromatase (Homo sapiens)) was “inactive” in each case. Also, the Potency in [6] was 33.5 µM (active).

As to `Cc1cc(-c2ccc(N=Nc3c(S(=O)(=O)O)cc4cc(S(=O)(=O)O)cc(N)c4c3O)c(C)c2)ccc1N=Nc1c(S(=O)(=O)O)cc2cc(S(=O)(=O)O)cc(N)c2c1O`, the Potency in assay [1] is 23.7 µM (active); in assay [2] it was 11.9 µM (active); in [8], 21.1 µM (active); with Aromatase (Homo sapiens) it was 11.9 µM (active). Also, the Potency result in assay [3], in assay [4] and in assay [5] was “inactive” throughout.

Take `OCC(O)COc1ccc(Cl)cc1` (centres undefined): the Potency entry in assay [1], in [2], in assay [3], in assay [4], in assay [5] and in assay [6] was “inactive” in each case. Moreover, the Potency entry (in assay [9]; in [8]; with Aromatase (Homo sapiens)) was “inactive” each time.

On to `COc1cc(S(C)=O)ccc1-c1nc2ncccc2[nH]1` (centres undefined), for which the Potency result in assay [1], in assay [2], in assay [3], in assay [4], in [5] and in assay [6] was “inactive” throughout. For the same compound, the Potency result (in assay [9]; in [8]; with Aromatase (Homo sapiens)) was “inactive” each time.

Turning to `O=C(O)CCC/C=C\C[C@@H]1[C@@H](/C=C/[C@@H](O)COc2cccc(C(F)(F)F)c2)[C@H](O)C[C@@H]1O`, the Potency result in [1], in assay [2], in [3], in assay [4], in assay [7] and in assay [8] was “inactive” each time. For the same compound, the Potency entry with Aromatase (Homo sapiens) was “inactive”. In assay [6], the activation was 49.9% (active).

For the compound `Cc1ncc(COP(=O)(O)O)c(CN)c1O`, the Potency entry in assay [1], in assay [2], in assay [3], in [4], in assay [5] and in assay [6] was “inactive” each time. Also, the Potency result (in assay [9]; in assay [8]; with Aromatase (Homo sapiens)) was “inactive” in each case.

Take `O=C(OCc1ccccc1)c1cccnc1`: the Potency entry in [1], in assay [2], in [3], in assay [4], in [5] and in [6] was “inactive” each time. Also, the Potency entry (in [8]; with Aromatase (Homo sapiens)) was “inactive” each time.

As to `O=C[C@H](O)[C@@H](O)[C@H](O[C@H]1O[C@H](CO)[C@@H](O[C@H]2O[C@H](CO)[C@@H](O)[C@H](O)[C@H]2O)[C@H](O)[C@H]1O)[C@H](O)CO`, the Potency entry in [1], in assay [2], in assay [3], in assay [4], in assay [5] and in assay [9] was “inactive” throughout. In addition, the Potency result (in assay [8]; in the assay with Aromatase (Homo sapiens)) was “inactive” each time. For the same compound, the Potency in assay [6] was 26.6 µM (active).

For `CC(=O)O[C@H]1C(=O)[C@@]2(C)[C@H]([C@H](OC(=O)c3ccccc3)[C@]3(O)C[C@H](OC(=O)[C@H](O)[C@@H](NC(=O)c4ccccc4)c4ccccc4)C(C)=C1C3(C)C)[C@]1(OC(C)=O)CO[C@@H]1C[C@@H]2O`, the Potency in assay [1] is 0.266 µM (active); in assay [2], 0.133 µM (active). The Potency result (in [3]; in assay [4]; in assay [7]; in assay [5]; with Aromatase (Homo sapiens)) was “inactive” each time.
